Laboratory results reported in PubChem BioAssay AID504634 (The Scripps Research Institute Molecular Screening Center, 2011).
About 280 (0.082%) of roughly 340,000 compounds were called active. This is one part of a sample in which actives are shown more often than they occur. A number with no mark means an inactive call. No stated cut-off is given here; in the data, active means inhibition mostly above about 23% (no sharp cut-off); inactive means mostly below about 18%.

Each compound was assayed against 5-hydroxytryptamine receptor 5A (Homo sapiens) (UniProt P47898) (assay: HTR5A inverse agonists in luminescence cell assay, primary screen, counter-screen for OPRM1-OPRD1 heterodimer inverse agonist project, full-deck HTS (AID 504634;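 further: 0% = cells with DMSO and 100% = no-cell wells with DMSO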)). Settings: HTR5A cell line, inverse agonism, at 9.3 µM, active compounds read high.
Sequence of 5-hydroxytryptamine receptor 5A (Homo sapiens) (P47898 whole entry, looked up): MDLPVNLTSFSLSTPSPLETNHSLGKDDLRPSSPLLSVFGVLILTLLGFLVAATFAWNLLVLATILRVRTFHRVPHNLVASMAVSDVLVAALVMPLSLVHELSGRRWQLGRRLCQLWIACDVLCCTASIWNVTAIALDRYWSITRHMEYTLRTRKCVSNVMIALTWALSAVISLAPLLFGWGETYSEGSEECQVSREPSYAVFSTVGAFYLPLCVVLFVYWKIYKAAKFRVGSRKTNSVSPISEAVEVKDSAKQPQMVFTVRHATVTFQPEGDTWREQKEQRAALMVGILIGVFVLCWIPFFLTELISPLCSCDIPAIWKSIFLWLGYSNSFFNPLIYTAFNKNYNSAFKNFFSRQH

In order of falling inhibition:
1. O=c1[nH]nc(Cc2ccccn2)c2ccccc12  34.8%
2. CCOc1ccc(C(=O)NC(=S)Nc2ccc(N3CCOCC3)c(Cl)c2)cc1[N+](=O)[O-]  30.9%
3. C=CCNC(=O)C1CC=CCC1C(=O)O (configuration not stated)  19.4%
4. CS(=O)(=O)N(CC(=O)Nc1ccc(F)cc1F)c1cccc([N+](=O)[O-])c1  14.4%
5. COC(=O)c1ccc(NC(=S)NN2CCOCC2)cc1  13.4%
6. O=C(Nc1ccc(Cl)c(Cl)c1)N1CC=C(c2ccccc2)CC1  13.3%
7. O=C(Cc1ccccn1)c1ccc(O)cc1O  12.8%
8. COc1cc(N)c(Cl)cc1C(=O)OCC(=O)c1ccc2c(c1)NC(=O)CO2  10.7%
9. CCn1c(=O)n(CC)c2cc(N3CCCC3)c(NC(=O)c3ccccc3Br)cc21  10.1%
10. CC[n+]1cc(C)ccc1/C=C/c1ccc(N(C)C)cc1  9.17%
11. Cc1cc(C)nc(SC(C)C(=O)N/N=C/c2cccs2)n1 (configuration not stated)  9.06%
12. COc1ccc([C@H]2CC(=O)C=C(c3ccc(CO)cc3)C2)cc1  8.13%
13. CC(C)COc1ccc(C(=O)NNC(=O)CCC(=O)c2cccs2)cc1  8.1%
14. Cc1nnc(SCC(=O)N(C(C)C)C(C)C)nc1C  7.98%
15. C=CCN1C=C(C(=O)c2ccccc2)C(=O)CC1  6.15%
16. CCc1nccn1CCC(=O)N1CCCC(N2CCN(c3ccccc3F)CC2)C1 (configuration not stated)  5.46%
17. CCC1CCCCN1CCCNC(=O)c1cc2c(Cl)nc3ccccc3c2s1 (configuration not stated)  5.42%
18. COc1ccc2oc(C(=O)N(CC(C)C)C3CCS(=O)(=O)C3)c(C)c2c1 (configuration not stated)  5.04%
19. CC[C@]1(C(=O)OC)[C@H]2C(=O)N(Cc3ccccc3)C(=O)[C@H]2[C@H]2CN=C(SCc3ccc(Cl)cc3)N21  4.46%
20. Cc1ccccc1-c1n[nH]c(=S)n1/N=C/c1ccc(-c2ccccc2Br)o1  4.19%
21. Cc1c(CCC(=O)N[C@@H](CC(C)C)C(=O)O)c(=O)oc2c(C)c3oc4c(c3cc12)CCCC4  3.6%
22. COc1ccc(CNC(=O)C(c2ccc(O)cc2)N(Cc2ccco2)C(=O)c2snc(C(N)=O)c2N)cc1 (configuration not stated)  3.12%
23. c1ccc2c(c1)OC1OC2Oc2ccccc21  2.1%
24. COc1ccc(-c2nnc(SCC(=O)NC3CCCCC3)o2)cc1OC  0.53%
25. COc1ccc2c(c1)CCC/C2=N\OC(=O)c1ccccc1F  0.11%
26. O=C1c2ccccc2[C@@H]2C[C@@H](O)[C@H](Nc3ccccc3Cl)CCN12  -0.71%
27. CC(C)CCN1CCN(C/C=C/c2ccco2)CC1CCO (configuration not stated)  -0.83%
28. COc1cc(C(=S)N2CCOCC2)cc(OC)c1OC(=O)c1ccc([N+](=O)[O-])cc1[N+](=O)[O-]  -0.97%
29. CCCCN(C(=O)c1cccc(N2C(=O)c3ccccc3C2=O)c1)c1c(N)n(CCCC)c(=O)[nH]c1=O  -1.54%
30. COc1ccc(-c2nnc(SC(=O)N3c4ccccc4Sc4ccccc43)o2)cc1  -1.76%
31. CN1C(CC(=O)Nc2ccc(Br)cc2)c2ccccc2CC1(C)C (configuration not stated)  -2.97%
32. COC(=O)c1ccc(Sc2ccc(F)cc2)c(N)c1  -3.93%
33. Cc1ccc2cc(CN(c3ccc(C)c(C)c3)S(C)(=O)=O)c(=O)[nH]c2c1  -3.96%
34. CC(=O)c1ccc(N2CCN(C(=O)c3ccc(Cl)c(S(=O)(=O)NC4CC4)c3)CC2)c(F)c1  -4.11%
35. CCCCN1CC(COc2ccccc2)Oc2cccc(F)c2S1(=O)=O (configuration not stated)  -4.35%
36. COCc1cc(=O)[nH]c(SC)n1  -5.28%
37. O=C1CC(C(=O)O)NC(=S)N1 (configuration not stated)  -5.32%
38. Cc1ccc(OCCC(=O)Nc2ccc(S(=O)(=O)Nc3nccs3)cc2)cc1  -6.52%
39. CC/C(=C\c1ccc(Cl)cc1)c1ccncc1  -7.07%
40. CC(C)CCNC(=O)CCNS(=O)(=O)c1ccc(Cl)cc1  -7.35%
41. O=C1C(Cc2ccc(O)cc2)NC(=S)N1Cc1ccccc1 (configuration not stated)  -7.4%
42. CCOc1ccc(S(=O)(=O)Nc2cccc(C(=O)NCC3(N4CCCCC4)CCCCC3)c2)cc1  -7.44%
43. CCCCCc1c(C)nc(N2CCN(Cc3ccc4c(c3)OCO4)CC2)[nH]c1=O  -8.1%
44. N#Cc1ccc(C2=CC(=O)C[C@H](c3ccc(Cl)cc3)C2)cc1  -10.1%
45. O=C(CSc1nnc(Nc2ccccc2F)s1)NC1CCCC1  -11.3%
46. CC(OC(=O)c1ccccc1NCCO)C(=O)Nc1ccnn1C(C)C (configuration not stated)  -11.8%
47. O=c1o[nH]c(-c2ccccc2)c1N=Nc1c(F)cccc1Cl  -12.2%
48. COc1cccc(COC(=O)C2CCN(S(=O)(=O)c3cccs3)CC2)c1OC  -12.6%
49. CN(C)CCCNC(=S)N1CCN(c2nc(-c3ccccc3)cs2)CC1  -13.5%
50. Cc1cccc(NC(=O)N2CCCCCC2)c1C  -15.6%
51. COc1ccc(N/N=C2/CCCCC2=O)cc1  -17.4%
52. OC(COc1ccc2c(c1)CCC2)CN1CCN(c2cccc(Cl)c2)CC1 (configuration not stated)  -19.1%
53. CC(C)(C)n1nnnc1C(c1ccccc1F)N1CCN(C(=O)c2ccco2)CC1 (configuration not stated)  -20.1%
54. Cc1cc(C(=O)COc2ccccc2[N+](=O)[O-])c(C)n1-c1cccc(S(=O)(=O)N2CCOCC2)c1  -23.2%
55. O=S(=O)(Nc1ccc(-c2ccc(N3CCOCC3)nn2)cc1)c1cc(Cl)ccc1Cl  -25.2%
56. CCCCc1c(O)nc2n(c1=O)CCS2  -25.6%
57. Cc1nn(CCCC(=O)NCc2ccccc2Cl)c(=O)c2nccn12  -28.5%
58. CCN(CC(=O)Nc1cc(Cl)ccc1C)C(=O)CSCc1ccc(C)cc1  -29.4%
59. CCc1c(SCCC(=O)O)nc2ccccc2c1C  -56.3%

In the case of `CCC1Nc2ncnc(N3CCN(c4ccccc4)CC3)c2N(Cc2ccc(Cl)cc2)C1=O` (configuration not stated), the inhibition is reported as 72% (active).
In the case of `COc1ccc(-c2nnc(SC(C)C(=O)NC3CC3)o2)cc1` (configuration not stated), the inhibition is reported as 24.2% (active).
`CCCCCCCCc1c(O)nc(-n2[nH]c(C)c(CCO)c2=O)[nH]c1=O` was tested, and the inhibition was 23.4% (active).
